Six1-Eya2 inh: blocks human Six1 binding to Eya2; AlphaScreen GST-Six1/His-Eya2 binding, biochemical; active compounds read low; activity change, % (no concentration beside the values); 0.56% of 360,000 active; in the data active means activity change below about -65%; inconclusive means mostly about -30% to -63%
Target sequence (O00167 whole entry, looked up): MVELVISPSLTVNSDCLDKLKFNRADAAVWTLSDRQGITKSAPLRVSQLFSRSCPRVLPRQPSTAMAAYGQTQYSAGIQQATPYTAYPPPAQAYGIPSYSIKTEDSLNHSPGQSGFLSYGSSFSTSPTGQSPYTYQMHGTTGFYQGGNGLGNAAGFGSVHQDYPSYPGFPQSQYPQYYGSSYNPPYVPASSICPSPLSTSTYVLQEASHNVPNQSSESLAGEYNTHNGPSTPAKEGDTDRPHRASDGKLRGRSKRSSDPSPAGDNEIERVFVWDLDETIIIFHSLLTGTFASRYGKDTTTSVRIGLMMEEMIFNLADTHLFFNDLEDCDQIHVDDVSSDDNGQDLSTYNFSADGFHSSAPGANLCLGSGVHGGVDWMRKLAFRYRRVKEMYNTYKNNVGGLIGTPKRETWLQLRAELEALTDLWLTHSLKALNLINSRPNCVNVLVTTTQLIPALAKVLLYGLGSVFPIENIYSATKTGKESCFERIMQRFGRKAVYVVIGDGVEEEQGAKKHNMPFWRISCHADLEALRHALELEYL
Target sequence (Q15475 whole entry, looked up): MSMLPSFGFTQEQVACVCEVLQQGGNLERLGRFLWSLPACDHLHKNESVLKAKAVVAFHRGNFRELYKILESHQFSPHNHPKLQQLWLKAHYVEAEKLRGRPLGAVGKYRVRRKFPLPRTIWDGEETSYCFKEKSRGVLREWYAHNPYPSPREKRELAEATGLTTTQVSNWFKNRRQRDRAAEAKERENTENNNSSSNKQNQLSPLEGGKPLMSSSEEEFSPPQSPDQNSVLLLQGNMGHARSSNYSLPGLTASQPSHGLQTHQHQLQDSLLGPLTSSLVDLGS
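Six1/Eya2 binding was read as AlphaScreen signal after compounds were pinned into GST-Six1 plus His-tagged Eya2 (5X stock 250/500 nM) in pH 8.0 Tris/NaCl/TCEP buffer, beads added, then incubated 1 h, 37 C, dark.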
CtBP-E1A blk: CtBP/E1A binding inhibition; AlphaScreen GST-E1A/His-CtBP binding, 1536-well; active compounds read low; activity change, % (no concentration beside the values); 0.49% of 340,000 active; in the data active means activity change below about -65%; inconclusive means mostly about -30% to -63%
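Protein mix (5X: 125 nM each GST-E1A, His-CtBP) was incubated with pinned compound 2 h at 37 deg C in dark, in 50 mM Tris pH 8.0 buffer with 300 mM NaCl. Glutathione donor and nickel acceptor beads followed; AlphaScreen signal read after 1 h.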
PKM2 activator: activators of human pyruvate kinase M2; 0.34% of 260,000 active; Potency, µM (top dose mostly 57.5 µM), for inactives: at the top dose activation, hits mostly activators; P14618; AID 1631; purified PKM2, Kinase-Glo ATP luminescence, activation; response scale: 0% is enzyme alone, no compound; further: potency means the concentration at half of the fitted maximal effect; nearly all actives have a fitted effect of over 55% in size
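Kinase-Glo luminescence reports ATP generated from ADP (0.1 mM) and PEP (0.5 mM) by purified hPK-M2 after 1 h at room temperature, pH 7.2 imidazole buffer; intermediate enzyme activity allows detecting inhibitors and activators.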
VP16 counter: counter-screen for ROR gamma inhibitors: Gal4-VP16 reporter; Potency, µM (top dose mostly 53.6 µM), without a hit: at the highest dose activity, negative = inhibition, hits mostly inhibitors; Drosophila S2 Gal4-VP16 UAS-luciferase, luminescence, 20 h; 3.5% of 310,000 active;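 further: Gal4-VP16 expression switched on by copper sulfate through the metallothionein promoter; potency means the concentration at half of the fitted maximal effect; nearly all actives have a fitted effect of over 50% in size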
RORg inh: blocks mouse ROR gamma transcriptional activity. P51450. Drosophila S2 Gal4-RORgamma UAS-luciferase reporter, 20 h. Potency, µM (series often up to 53.6 µM), for the others: top-dose activity change, negative = inhibition, actives largely listed as inhibitors. 5.4% of 310,000 active. AID 2551; further: potency means the concentration at half of the fitted maximal effect; nearly all actives have a fitted effect of over 60% in size
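ROR gamma transcriptional activity was tracked as Gal4-UAS luciferase output in stably transfected Drosophila Schneider cells, with compound added 1 hr before 700 uM copper sulfate induction and a 20 hr ambient-temperature incubation.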
Active calls of the source: *; ? = inconclusive; . = no result shown; [ ] = dose if it differs, or a comment. Only some compounds are listed: those with a hit (about 5.6% of all), similar ones and a draw of the others. Unless noted, the call rests on the fitted dose curve; in most records, active means well fitted curve in the direction sought with a large enough effect; inconclusive means small, poorly fitted or top-dose-only effect, or another doubt; inactive means no such curve, though single readings can be large; an effect the other way counts as inactive or inconclusive. On the % scale 0 is the no-effect control and ±100 the full control effect.

SMILES | Six1-Eya2 inh | CtBP-E1A blk | PKM2 activator | VP16 counter | RORg inh
COc1ccc(OCC(=O)NC(=S)N2CCCc3ccccc32)cc1 | -22.3 | -6.9 | -10.0% | -4.7% | ?
C=CCNC(=S)NNC(=O)c1cccc2ccccc12 | 4.7 | 1.6 | -7.5% | -27.2% | 1.12µM*
CN(C(=O)c1cccc(NC(=O)Cc2cccc(NC(=O)C3CCN(C(=O)c4ccccc4)CC3)c2)c1)C1CC1 | 6.5 | 1.4 | . | . | .
CCCN(CC(=O)Nc1ccccc1C)C(=O)C1CC(=O)N(Cc2ccccc2)C1 (stereo not drawn) | 4.6 | -18.0 | . | . | .
O=C(OCCc1cc2ccccc2c(=O)o1)N1CCOCC1 | 1.1 | 4.6 | . | . | .
O=C1c2ccccc2C(=O)N1OS(=O)(=O)c1ccccc1 | . | . | 12.6% | 15.8µM* | ?
Cc1scc(-c2n[nH]c(=S)n2Cc2ccccc2)c1C | -1.1 | -3.1 | -12.9% | 11.2µM* | 2.24µM*
CCOc1cc2[nH]c(=S)n(CC3CCCN3CC)c(=O)c2cc1OCC (stereo not drawn) | -1.1 | -2.6 | -1.0% | 2.6% | 10µM*
CC(C)C[C@H](NC(=O)c1nc[nH]c1C(=O)N(C)Cc1ccccc1)C(=O)OC(C)(C)C | -16.7 | . | -0.3% | -5.5% | -0.3%
COc1cc2c(cc1NC(=O)CSc1nc3ccccc3[nH]1)oc1ccccc12 | -15.4 | -2.2 | 5.6% | -13.7% | -7.7%
O=C(Nc1ccc(NC(=O)c2ccco2)nc1)c1ccco1 | 5.9 | -1.6 | -18.9% | -22.1%[10 µM] | 7.94µM*
O=C(O)c1ccccc1NC(=S)NC(=O)c1cccc2ccccc12 | -3.6 | -15.0 | -2.0% | 5.4% | -2.4%
NC(CCc1ccccc1)c1csc(Nc2ccccn2)n1 (stereo not drawn) | -73.2* | -83.0* | . | . | .
O=C(NN=Cc1ccccc1O)C(O)(c1ccccc1)c1ccccc1 | -1.8 | -0.8 | . | . | .
O=C(Nc1nnc(-c2ccccc2)o1)c1ccc(Cl)cc1 | -5.3 | -6.9 | -4.4% | 1.41µM* | 0.708µM*
COc1ccccc1-n1cnnc1SCC(=O)N1CCN(C(=O)c2ccco2)CC1 | 3.7 | 9.3 | 1.7% | 6.6% | 7.7%
CCN(CC(=O)Nc1c(F)cccc1F)C(=O)c1ccc(N2CCCC2=O)cc1 | 7.1 | 5.4 | . | . | .
Cc1c(C)n(Cc2ccc(F)cc2)c2ccc(C(=O)NCCCN3CCOCC3)cc12 | -18.1 | -24.3 | . | -0.4% | 0.9%
CC(=O)Nc1ccc(NC(=O)C(C)Oc2ccccc2C(=O)NCc2ccccc2)cc1 (stereo not drawn) | 2.8 | . | . | . | .
CN(c1ccccc1)S(=O)(=O)c1cccc(NC(=O)CCN2C(=O)C3CCCCC3C2=O)c1 (stereo not drawn) | 7.8 | 17.3 | -0.2% | -0.9% | 11.7%
O=C1CC(C(=O)N2CCc3ccccc32)CN1c1ccc(F)cc1 (stereo not drawn) | -3.5 | -22.7 | 0.6% | -11.1% | 3.5%
Fc1ccc(-n2c(-c3ccc4ccccc4n3)n[nH]c2=S)cc1 | 1.1 | -0.2 | 3.8% | 0.8% | 13.2%
O=[N+]([O-])c1ccc(-c2ccc(/C=N/Nc3nc(NCc4ccccc4)nc(N4CCOCC4)n3)o2)cc1 | -3.4 | -4.4 | 0.0% | ? | 12.6µM*
C[C@H](NC(=O)c1ncn2c1C(=O)N(C)CC2)C(=O)OC(C)(C)C | 0.3 | 2.4 | . | . | .
C[C@@H]1CN([C@H](C)CO)C(=O)CCCn2cc(nn2)CO[C@H]1CN(C)C(=O)C1CC1 | -2.9 | -3.3 | . | . | .
SMILES | Six1-Eya2 inh | CtBP-E1A blk | PKM2 activator | VP16 counter | RORg inh
O=C(COc1ccc2ccccc2c1)Nc1ccncc1 | -3.2 | -0.5 | 3.3% | 12.6µM* | ?
CCCCCCCCCCOC(=O)Cn1c(COc2ccccc2OC)[n+](C)c2ccccc21 | -7.2 | -21.1 | 0.0% | 4.47µM* | ?
Cc1ccc(S(=O)(=O)N2CCCN(S(=O)(=O)c3ccc(C)cc3)CC2)cc1 | 2.7 | 4.3 | 8.91µM* | -26.4% | 15.0%
Cc1cccc(-n2ccnc2CN2CCC(CO)(Cc3ccccc3)CC2)c1 | 2.1 | 8.1 | 0.6% | -4.4% | 15.8µM*
Cc1cc(Cl)ccc1OCCNC(=S)NC(=O)c1cccnc1 | 26.2 | 7.4 | 0.3% | -26.1% | ?
Cc1ccc(NCc2nc3ccccc3n2C)cc1C | -14.1 | -2.6 | 0.8% | -9.9% | -29.3%
COc1ccccc1-c1cc(C(F)(F)F)nc(S(=O)(=O)CCCC(=O)NCc2ccc(F)cc2)n1 | -0.3 | 5.0 | . | ? | 8.91µM*
C/C(=N\NC(=O)c1ccccc1)c1nc2ccccc2n1C | 0.2 | 13.4 | 1.6% | 3.16µM* | 1.58µM*
S=C(NCCc1ccncc1)Nc1ccccc1 | 6.3 | 6.3 | -0.4% | -0.9% | -15.8%
COc1cc2[nH]c(=S)nc(Nc3ccc(NC(C)=O)cc3)c2cc1OC | -87.9* | -89.6* | 6.7% | -0.9% | -12.5%
CCCCCCNc1cc2n(c(=O)n1)CCc1cc(OC)c(OC)cc1-2 | -71.0* | -80.7* | -2.0% | -10.8% | 5.8%
O=C(N/N=C/c1ccccn1)c1ccc(Br)cc1 | ? | -65.2* | -15.0% | 3.16µM* | 6.31µM*
O=C(NNC(=O)c1ccccc1O)c1cccc(Br)c1 | 9.3 | . | 1.1% | -7.4% | 5.01µM*
CCC(C)NC(=O)CSc1nnc(-c2cc(-c3ccc(C)cc3)nc3ccccc23)n1N (stereo not drawn) | 4.2 | -3.0 | -1.4% | 11.5% | 40.2%
COc1cc2[nH]c(=S)n(CCN3CCOCC3)c(=O)c2cc1OC | 1.8 | 8.8 | -1.6% | -4.7% | ?
C=CCn1c(-c2ccc3ncccc3c2)n[nH]c1=S | -2.2 | . | -2.4% | ? | ?
Cc1onc(-c2c(F)cccc2Cl)c1C(=O)NC1=NCCS1 | -1.4 | 4.4 | 6.9% | 22.4µM* | 14.1µM*
CCn1c2ccc(C)cc2c2nc3cc(C(=O)O)ccc3nc21 | -69.0* | -65.5* | 5.8% | ? | 19.4%
CCOc1ccccc1NC(=S)N1CCN(c2cccc(OC)c2)CC1 | -10.4 | -5.7 | -5.1%[11.5 µM] | ? | 12.6µM*
Cc1ccc(C(=O)Oc2ccccc2N2C(=O)C3CCC(C)CC3C2=O)cc1 (stereo not drawn) | 6.0 | 7.5 | 11.5% | -3.2% | -0.7%
Cc1ccc(S(=O)(=O)N2CCCCC2)cc1NC(=O)Cn1cnnn1 | -1.5 | . | 14.1µM* | 14.2% | 27.2%
CC(C)=CCC[C@](C)(O[C@@H]1O[C@H](CO[C@@H]2O[C@H](CO)[C@@H](O)[C@H](O)[C@H]2O)[C@@H](O)[C@H](O)[C@H]1O)C1CC[C@]2(C)C1C(=O)CC1[C@@]3(C)CC[C@H](O[C@H]4O[C@@H](CO)[C@H](O)[C@@H](O)[C@@H]4O)C(C)(C)C3CC[C@]12C (stereo partly drawn) | 4.8 | -0.8 | . | . | .
OCCC1CN(C/C=C/c2ccco2)CCN1Cc1ccccc1 (stereo not drawn) | -3.1 | -1.3 | -2.3% | 0.0% | -5.6%
Cc1ccc(NC(=O)COC(=O)c2nn(C)c(=O)c3ccccc23)cc1F | -1.1 | 7.1 | . | . | .
N/C(=N\c1nc2ccccc2o1)NC(=O)c1ccc([N+](=O)[O-])cc1 | 0.0 | 7.9 | -3.6% | -3.6% | -24.1%
Cc1ccc2c(C)ccc(O)c2n1 | -0.3 | -9.1 | 6.9% | ? | 11.2µM*
CC(C)Oc1cccc(C(=O)NC(=S)Nc2ccc(N3CCN(C)CC3)cc2)c1 | -4.7 | . | -4.6% | ? | 5.62µM*
